Screening results: PubChem BioAssay, National Center for Advancing Translational Sciences (NCATS)
Giardia kill – Giardia lamblia killing; Giardia lamblia trophozoite viability; activity change, % at 7.66 µM, hits read low; 340,000 compounds, 0.15% hits; AID 540267; in the data active means activity change below about -80%; inconclusive means between about -30% and that limit;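 further: parasites exposed to compound for two days anaerobically before the ATP read; on the % scale 0 is the no-effect control and ±100 the full control effect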
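Each well holds 100 Giardia trophozoites and compound. After two days (48 hrs) at 37 deg C in anaerobic conditions, ATP is quantified by luminescence.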
RORg inh – inhibitors of mouse ROR gamma transcriptional activity | 310,000 compounds, 5.4% hits | AID 2551 | P51450 | Potency, µM (top dose mostly 53.6 µM), for inactives: at the highest dose activity change, negative = inhibition, usual class: inhibitors | Drosophila S2 Gal4-RORgamma UAS-luciferase reporter, 20 h; further: potency means the concentration at half of the fitted maximal effect; on the % scale 0 is the no-effect control and ±100 the full control effect; nearly all actives have a fitted effect of over 60% in size
Target sequence (P51450 whole entry, looked up, the tested form may be a part): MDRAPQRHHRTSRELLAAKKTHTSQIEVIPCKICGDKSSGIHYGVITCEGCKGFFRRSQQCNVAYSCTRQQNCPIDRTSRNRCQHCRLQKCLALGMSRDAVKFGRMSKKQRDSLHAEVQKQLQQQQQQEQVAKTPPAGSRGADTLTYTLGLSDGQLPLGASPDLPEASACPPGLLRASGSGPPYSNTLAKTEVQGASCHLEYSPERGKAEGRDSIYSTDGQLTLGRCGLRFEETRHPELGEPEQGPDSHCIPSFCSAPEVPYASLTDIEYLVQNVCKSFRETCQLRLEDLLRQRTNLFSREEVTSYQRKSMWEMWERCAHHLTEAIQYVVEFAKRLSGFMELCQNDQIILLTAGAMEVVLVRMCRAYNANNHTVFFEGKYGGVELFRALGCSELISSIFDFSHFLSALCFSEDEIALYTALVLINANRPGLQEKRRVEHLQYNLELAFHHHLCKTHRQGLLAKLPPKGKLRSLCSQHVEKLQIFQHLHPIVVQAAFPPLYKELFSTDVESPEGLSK
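Read-out: Photinus luciferase luminescence; inhibitors lower reporter signal. Insect Schneider cells with Gal4-ROR gamma fusion under metallothionein promoter, UAS reporter; 700 uM final copper sulfate induction, 20 hr, ambient temperature.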
ELG1 repair inh – blocks ELG1-dependent DNA repair in HEK293T cells; HEK293T ELG1-luciferase reporter, luminescence, 16 h; DNA damage induced by 5-fluorouridine; Potency, µM (series often up to 46.1 µM), for the others: top-dose activity change, negative = inhibition, most hits filed as inhibitors; 330,000 compounds, 2.3% hits; AID 504467; further: potency means the concentration at half of the fitted maximal effect; on the % scale 0 is the no-effect control and ±100 the full control effect; nearly all actives have a fitted effect of over 55% in size
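DMSO vehicle served as the neutral condition. Each well held 2,000 cells given 5-fluorouridine plus compound; after 16 hr at 37 °C/5% CO2, ONE-Glo was added and luciferase measured 30 min later.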
Gal4-VP16 FLuc – Gal4-VP16 reporter inhibition counter-screen; Drosophila S2 Gal4-VP16 UAS-luciferase, luminescence, 20 h; Potency, µM (series often up to 53.6 µM), without a hit: top-dose activity, negative = inhibition, most hits filed as inhibitors; 310,000 compounds, 3.5% hits;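 further: Gal4-VP16 expression switched on by copper sulfate through the metallothionein promoter; potency means the concentration at half of the fitted maximal effect; on the % scale 0 is the no-effect control and ±100 the full control effect; nearly all actives have a fitted effect of over 50% in size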
BRCA1 expr act – increases BRCA1 expression; 380,000 compounds, 1.1% hits; MCF7-BRCA1-FFLuc reporter, luminescence, 48 h; response scale: scaled: vehicle 0%, 10 µM genistein 100%; Potency, µM (titrated, usually from 46.1 µM), inactives show at the highest dose activation, actives largely listed as activators; further: potency means the concentration at half of the fitted maximal effect; nearly all actives have a fitted effect of over 80% in size
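Luminescence from a BRCA1-driven firefly luciferase in MCF7 cells was the read-out, taken 15 min after substrate addition following 48 h compound exposure at 37 °C. Data were normalized to a 10 microM genistein control and DMSO vehicle.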
p53 reactivation – re-activators of mutant p53; H1299 p53-A138V BP100-luciferase reporter, luminescence, 24 h; Potency, µM (highest dose often 92.2 µM), inactives show at the top dose activity change, positive = activation, most hits filed as activators; 320,000 compounds, 0.063% hits; further: potency means the concentration at half of the fitted maximal effect; % of control where 0% means no effect; nearly all actives have a fitted effect of over 45% in size
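H1299 (p53-null), stable ts p53-A138V + BP100-Luc; 1000 cells/well, Opti-MEM/10% FBS; cpd 4 pt, 1:5; 24 h, 37 deg C, 5% CO2; detection reagent 10 min RT; luminescence.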
* hit, by the source's call. Only some compounds are listed: those with a hit (about 7.6% of all), similar ones and a draw of the others. Unless noted, the call rests on the fitted dose curve; in most records, active means well fitted curve in the direction sought with a large enough effect; inconclusive means small, poorly fitted or top-dose-only effect, or another doubt; inactive means no such curve, though single readings can be large; an effect the other way counts as inactive or inconclusive.

For CCOc1ccc(-c2[nH]nc3c2C(c2ccc(O)cc2)C(C#N)=C(N)O3)cc1 (configuration not stated) the results were Giardia kill 2, RORg inh 5%, ELG1 repair inh 12%, Gal4-VP16 FLuc 5%, BRCA1 expr act -3% and p53 reactivation 8%.
Screening Cc1ccc(NC(=S)NCc2ccccn2)cc1 returned Giardia kill 15, RORg inh 4µM*, ELG1 repair inh inconclusive, Gal4-VP16 FLuc 16µM*, BRCA1 expr act 27% and p53 reactivation 0%.
Nc1ccc2oc(=O)c3ccccc3c2c1 was read as Giardia kill 16, RORg inh 1%, ELG1 repair inh inconclusive, Gal4-VP16 FLuc -9%, BRCA1 expr act 11µM* and p53 reactivation 4%.
For Cc1cc(C(=O)N/N=C/c2cccc([N+](=O)[O-])c2)c2ccccc2n1 the results were Giardia kill -4, RORg inh -38%, ELG1 repair inh -10%, Gal4-VP16 FLuc 2%, BRCA1 expr act -10% and p53 reactivation 1%.
`O=C(Nc1ccccc1)/C(=C\c1cccs1)NC(=O)c1ccccc1` gave Giardia kill 1, RORg inh -56%, ELG1 repair inh inconclusive, Gal4-VP16 FLuc inconclusive, BRCA1 expr act 14% and p53 reactivation 1%.
`CC(C)CC1OC(=O)C2=CCCCC21` (configuration not stated) gave RORg inh 5% and Gal4-VP16 FLuc 3%.
`O=C(CNC(=O)c1ccco1)N/N=C/c1ccccc1[N+](=O)[O-]` gave Giardia kill 12, RORg inh 12%, ELG1 repair inh -11%, Gal4-VP16 FLuc 3%, BRCA1 expr act 5% and p53 reactivation 6%.
Cc1ccc(NC(C)c2cc(Cl)ccc2O)cc1 (configuration not stated) was read as Giardia kill -15, RORg inh inconclusive, ELG1 repair inh -17%, Gal4-VP16 FLuc 13µM*, BRCA1 expr act -27% and p53 reactivation -7%.
For O=C(CSc1nc(-c2ccccc2)c(-c2ccccc2)[nH]1)NCc1ccco1 the results were Giardia kill -12, RORg inh 10µM*, ELG1 repair inh -35%, Gal4-VP16 FLuc inconclusive, BRCA1 expr act -89% and p53 reactivation 1%.
`O=[N+]([O-])c1ccc(Nc2ccccc2O)c([N+](=O)[O-])c1` gave BRCA1 expr act -22%.
`O=C(CCc1ccc(S(=O)(=O)N2CCOCC2)cc1)Nc1nc(COc2ccccc2)cs1` gave Giardia kill -3, RORg inh -39%, ELG1 repair inh 21µM*, Gal4-VP16 FLuc inconclusive, BRCA1 expr act -64% and p53 reactivation -4%.
CC(C)(C)c1ccc(S(=O)(=O)NCc2ccccn2)cc1 was read as Giardia kill 12, RORg inh -142%, ELG1 repair inh 10%, Gal4-VP16 FLuc inconclusive and BRCA1 expr act 32%.
S=C(NCc1ccc(Cl)c(Cl)c1)NCc1ccco1 was read as Giardia kill 7, RORg inh inconclusive, ELG1 repair inh -4%, Gal4-VP16 FLuc inconclusive, BRCA1 expr act 0% and p53 reactivation -9%.
Screening N#CCSc1nc2ccccc2c2nc3ccccc3n12 returned Giardia kill -20, RORg inh -5%, ELG1 repair inh 21µM*, Gal4-VP16 FLuc 3%, BRCA1 expr act -35% and p53 reactivation 30%.
CC[C@H](C)[C@@H]1NC(=O)[C@H](Cc2ccc(O)cc2)NC(=O)[C@@H](N)CSSC[C@@H](C(=O)N2CCC[C@H]2C(=O)N[C@@H](CC(C)C)C(=O)NCC(N)=O)NC(=O)[C@H](CC(N)=O)NC(=O)[C@H](CCC(N)=O)NC1=O was read as RORg inh 10% and Gal4-VP16 FLuc 1%.
O=C(CSc1nc2ccccc2c(=O)n1NC(=O)c1ccccc1)c1ccc(Cl)cc1 was read as Giardia kill 2, RORg inh 7%, ELG1 repair inh inconclusive, Gal4-VP16 FLuc -1%, BRCA1 expr act 14µM* and p53 reactivation 7%.
